Most compounds without a hit are left out; they make up all but 4.1% or so of the library.
hcDAF-12 act = H. contortus DAF-12 activation, primary screen | hit rate 1.4% among 370,000 | AID 652067 | activation, % at 6.8 µM | HEK293 hcDAF-12 lit1-tk-luc reporter, luminescence; 0% DMSO, 100% Δ7-dafachronic acid;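 active means activation above the mean of all tested compounds plus 3 SD, cut at about 5.5% in these data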;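 further: 100% = response to 3 µM Δ7-dafachronic acid high control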
DAX1 inh-1 = NR0B1 (DAX1) inhibition | inhibition, % at 6.75 µM | AID 504766 | HEK293 Gal4-DAX1 luciferase reporter, luminescence | P51843 | hit rate 0.99% among 340,000;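 active means inhibition above the mean over all tested compounds plus 3 SD, cut at about 4.2% in these data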;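 further: 0% = DAX1-transfected cells with DMSO and 100% = empty-vector control cells with DMSO; inhibition shows as a rise in luminescence from relieved DAX1 repression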
Target sequence (P51843 207-470 limits assumed): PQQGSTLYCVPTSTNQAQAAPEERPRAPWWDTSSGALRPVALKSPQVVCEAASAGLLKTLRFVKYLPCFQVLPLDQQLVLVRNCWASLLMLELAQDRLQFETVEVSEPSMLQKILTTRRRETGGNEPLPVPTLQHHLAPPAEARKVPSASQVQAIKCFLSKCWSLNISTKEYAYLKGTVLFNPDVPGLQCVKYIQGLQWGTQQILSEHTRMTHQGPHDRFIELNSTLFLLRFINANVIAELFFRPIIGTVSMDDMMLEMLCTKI
ssDAF-12 act = activates DAF-12 receptor from parasite S. stercoralis; HEK293 ssDAF-12/GRIP1 lit1-tk-luc reporter, luminescence; % of 3 µM dafachronic acid response; activation, % at 6.8 µM; hit rate 1% among 370,000; AID 652126;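 active means activation above the mean over all tested compounds plus 3 SD, cut at about 0.9% in these data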;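 further: 0% = DMSO-only wells and 100% = 3 µM delta7-dafachronic acid wells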
DAX1 inh-2 = DAX1 (NR0B1) inhibition, primary screen. inhibition, % at 6.8 µM. AID 652010. HEK293T StAR-luciferase reporter, SF-1/DAX-1 repression relief. hit rate 1.1% among 370,000;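 active means inhibition above the mean over all tested compounds plus 3 SD, cut at about 3.6% in these data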;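 further: 0% = DAX-1 cells with DMSO and 100% = cells lacking DAX-1 with DMSO; higher inhibition means more luminescence from relief of DAX-1 repression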
hgDAF-12 ag = hgDAF-12 agonism, primary luciferase screen; HEK293 GAL4-hgDAF12 UAS-luciferase reporter, agonist luminescence; normalized to butyrate control; activation, % at 6.8 µM; hit rate 1.8% among 370,000; AID 687014;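 active means activation above a cutoff set at the mean of all screened compounds plus 3 SD, cut at about 10% in these data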;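 further: 0% = DMSO wells and 100% = sodium butyrate wells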
* = called active by the depositor; · = no result shown.

SMILES	hcDAF-12 act	DAX1 inh-1	ssDAF-12 act	DAX1 inh-2	hgDAF-12 ag
COc1ccc(Cn2cc(CN3[C@@H](Cc4ccccc4)COc4cc(Br)ccc4S3(=O)=O)nn2)cc1	-1.9	·	-1.4	-1.4	1.2
O=C(O)COn1c(-c2ccccc2)nc2ccc(Cl)cc21	3.2	-0.2	1.1*	0.7	6.0
CC(C)N(c1nnc(N)s1)C(C)C	2.5	5.0*	-0.4	-0.8	-0.2
O=[N+]([O-])c1ccccc1N=Nc1c(O)[nH]c2ccc(F)cc12	3.0	0.9	0.5	2.8	6.7
CCOc1ccc(NC(=O)CCNS(=O)(=O)c2ccc3c(c2)oc(=O)n3C)cc1	5.9*	-0.4	-0.6	-2.0	0.9
CCNC(=S)NNC(=O)CSc1nc2ccccc2c(=O)n1-c1ccc(Cl)cc1	-0.8	·	-1.1	-1.3	4.5
CC(=O)Oc1ccc(Cn2cnc3cc4ccccc4cc32)cc1	-0.4	0.2	-0.5	-0.4	-1.2
CN(c1ccc(NC(=O)Cc2cn(C)c3ccccc23)cc1)c1ccccn1	-1.0	·	-1.0	-0.9	1.0
O=C(CSc1nnc(-c2cccnc2)n1-c1ccccc1)c1ccccc1Cl	-0.7	·	0.0	-0.2	3.9
O=C(COC(=O)c1ccc(Cl)nc1)Nc1ccc2c(c1)CCC2	-0.7	0.0	-1.0	1.3	1.4
CCCCCCC(=O)NC1CCCCN(Cc2ccc(C)cc2)C1=O (stereo unspecified)	-0.2	·	-0.6	-1.7	3.7
CC(CCN1CCC(C(O)(c2ccccc2)c2ccccc2)CC1)Oc1cc(F)cc(F)c1 (stereo unspecified)	1.5	·	-0.5	-1.9	1.1
CC(=O)[C@@]1(O)Cc2c(O)c3c(c(O)c2[C@H](O[C@H]2C[C@H](N)[C@H](O)[C@H](C)O2)C1)C(=O)c1ccccc1C3=O	4.5	·	3.6*	-14.1	-4.7
COc1cccc(/C=C/C(=O)OCC(=O)c2c[nH]c3ccccc23)c1OC	-0.3	-1.6	-0.8	-1.0	0.5
CC(C)CC(=O)C1CCCN(C(=O)c2ccc3oc(Cc4ccccc4)nc3c2)C1 (stereo unspecified)	-0.4	-0.4	-1.3	-0.5	-1.8
C/C(Cn1cnc([N+](=O)[O-])n1)=N\NC(=O)c1ccccc1F	0.5	0.7	0.8	1.2	10.7*
Cn1c(=O)[nH]c(=O)c2c1nc(Br)n2C/C=N/Nc1ccccc1	0.1	0.7	-0.4	3.7*	-2.4
O=C(CSc1ccccc1F)Nc1ccc2c(c1)OCO2	2.3	1.1	-0.5	2.2	10.5*
CCOC(=O)[C@]12CCCC=C1N(Cc1ccc(OC)cc1)C(=O)[C@@H]2CC(=O)N1CCCC1	-4.7	·	-1.4	-2.2	-3.5
Cc1cc(N2CCCCC2C)nc(-c2ccccc2O)n1 (stereo unspecified)	-0.3	4.4*	-1.3	-0.4	2.4
CCN(CC)c1ccc(NC(=O)Nc2ccccc2)cc1	5.2	1.1	0.3	2.2	12.5*
Cc1ccc(C2C(C(=O)O)c3ccccc3C(=O)N2C)c(C)c1 (stereo unspecified)	0.5	-0.3	-1.4	0.7	-1.9
O=C1C(Cl)=C(N2CCCCCC2)C(=O)N1c1ccc(Br)cc1	0.7	-0.2	2.2*	-0.4	5.1
CCCCOCCCNC(=O)C[C@H]1C(=O)N(CCCOC)C2=CCCCC[C@]21C(=O)OC	0.7	·	-0.2	0.2	-0.3
NC(=O)c1ccccc1N/C=C/C(=O)c1ccco1	3.4	1.6	0.0	2.2	9.3
SMILES	hcDAF-12 act	DAX1 inh-1	ssDAF-12 act	DAX1 inh-2	hgDAF-12 ag
O=C(N/N=C\c1ccc(-c2cccc(Cl)c2)o1)C(=O)NC1CCCC1	-0.5	7.0*	-0.9	0.3	-0.2
O=C(c1ccc(F)c(F)c1)N1CCC(Oc2cccnc2)CC1	-1.8	·	-1.6	0.2	3.3
Clc1ccc(-c2nnc(-c3cccc4ccccc34)o2)cc1	3.5	-0.1	0.9	2.7	1.9
O=C(C1CC(=O)N(C2CCCCC2)C1)N1CCc2ccccc21 (stereo unspecified)	6.2*	0.0	0.5	-0.1	-0.2
COCCCNC(=O)C[C@H]1C[C@@]2(C(=O)OC)C(=C[C@H](COCc3ccccc3)O[C@@H]2C)N(Cc2ccc(Cl)cc2Cl)C1=O	-2.7	·	-1.6	-0.5	-0.2
CCCN1C(=O)c2cc(C(=O)O)ccc2C1O (stereo unspecified)	1.8	-0.1	-1.0	0.2	-2.7
